Compound activity: PubChem, National Center for Advancing Translational Sciences (NCATS)
In the library only some 7.4% were active in any assay of this set; here they are far more common.
SMN2 splice up – qHTS Assay for Enhancers of SMN2 Splice Variant Expression | Potency, µM (top dose mostly 46.1 µM), without a hit: at the highest dose activity change, positive = activation, most hits filed as activators | 210,000 tested, 2.8% active | HEK293 SMN2-luciferase splicing reporter, luminescence, 30-36 h; note: % of control where 0% means no effect; nearly all actives have a fitted effect of over 55% in size
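qHTS luciferase splicing reporter: luminescence rises when SMN2 exon 7 is included in transfected HEK293 cells. Compound exposure lasted 30-36 h at 37C, with 4.5 mM final sodium butyrate as control, followed by a ONE-Glo read.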
Rab9 prom act – qHTS Assay for Rab9 Promoter Activators | Huh7 Rab9 promoter-luciferase reporter, luminescence, 24 h | Potency, µM (doses to about 9.22 µM), inactives show at the highest dose activation, negative = inhibition, usual class: activators | 320,000 tested, 2.8% active; note: % of control where 0% means no effect; nearly all actives have a fitted effect of over 60% in size
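Huh7 reporter line, Rab9 promoter upstream of luciferase. Compound exposure 24 h at 37 °C in reduced-serum medium with 10% FBS. Read-out: luminescence.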
FLuc counter – qHTS profiling assay for firefly luciferase inhibitor/activator using purifed enzyme and Km concentrations of substrates (counterscreen for miR-21 project). Luciferin 4-monooxygenase (Photinus pyralis), P08659. purified FLuc, Km substrates, luminescence inhibition. Potency, µM (highest dose often 57.5 µM), for the others: at the highest dose activity change, negative = inhibition, most hits filed as inhibitors. 360,000 tested, 6.9% active. AID 588342, 2011;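 note: plate controls were vehicle for no effect and reference inhibitor for full effect; nearly all actives have a fitted effect of over 55% in size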
Target sequence (P08659 whole entry, looked up): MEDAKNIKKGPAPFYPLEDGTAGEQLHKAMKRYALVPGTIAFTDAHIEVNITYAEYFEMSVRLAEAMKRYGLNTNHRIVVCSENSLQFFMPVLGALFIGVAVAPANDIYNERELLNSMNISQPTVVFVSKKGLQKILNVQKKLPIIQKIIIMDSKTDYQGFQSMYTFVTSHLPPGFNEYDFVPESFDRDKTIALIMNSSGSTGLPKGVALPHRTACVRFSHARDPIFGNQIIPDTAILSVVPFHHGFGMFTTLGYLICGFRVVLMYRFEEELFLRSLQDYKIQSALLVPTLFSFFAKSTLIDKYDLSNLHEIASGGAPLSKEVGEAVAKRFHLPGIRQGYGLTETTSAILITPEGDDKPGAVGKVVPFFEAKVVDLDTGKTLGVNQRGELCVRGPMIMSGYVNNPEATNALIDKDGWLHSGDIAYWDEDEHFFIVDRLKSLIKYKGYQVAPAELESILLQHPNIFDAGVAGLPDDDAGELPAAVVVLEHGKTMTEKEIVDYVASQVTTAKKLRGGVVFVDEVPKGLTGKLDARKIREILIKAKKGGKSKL
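Purified P. pyralis luciferase (10nM final) with 10uM D-luciferin and 10uM ATP (Km levels) in 50mM Tris acetate pH 7.5, 10mM Mg acetate, 0.01% Tween-20, 0.05% BSA; qHTS 6-point titration, ~60 µM downward; luminescence read.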
NPC1 prom act – qHTS Assay for NPC1 Promoter Activators; 320,000 tested, 2.4% active; Potency, µM (highest dose often 9.22 µM), inactives show at the highest dose activation, most hits filed as activators; Huh7 NPC1 promoter luciferase reporter, 24 h; note: % of control where 0% means no effect; nearly all actives have a fitted effect of over 60% in size
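Compounds in DMSO were transferred onto Huh7 NPC1-luciferase reporter cells pre-incubated 2 h; after 24 h at 37 °C, Amplite reagent was dispensed and luminescence recorded 10 min later.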
ELG1 genotox – qHTS screen for small molecules that induce genotoxicity in human embryonic kidney (HEK293T) cells expressing luciferase-tagged ELG1. HEK293T ELG1-luciferase reporter, luminescence, 16 h. Potency, µM (doses to about 46 µM), for inactives: top-dose activity change, positive = activation, most hits filed as activators. 330,000 tested, 1.3% active. AID 504466, 2011; note: % of control where 0% means no effect; nearly all actives have a fitted effect of over 60% in size
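Cells (2,000/well) expressing the ELG1-luciferase fusion are dosed by pin tool and kept 16 hr at 37 °C, 5% CO2. Signal comes from ONE-Glo luciferase reagent after 30 min at room temperature.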
Luc counter – Counterscreen for Luciferase (Kinase-Glo TM) Inhibition. Luciferin 4-monooxygenase (Photuris pensylvanica), Q27757. Kinase-Glo luciferase, ATP luminescence, 8 min. Potency, µM (doses to about 38.3 µM), for the others: at the highest dose activity change, negative = inhibition, most hits filed as inhibitors. 200,000 tested, 0.28% active. AID 1379, 2008; note: % is set by controls: 0 for no effect and ±100 for the full control effect; nearly all actives have a fitted effect of over 60% in size
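Inhibition of Kinase-Glo luciferase light generation was assessed at 10 uM ATP in pH 7.2 imidazole buffer, with luminescence measured after eight minutes at ambient temperature.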
An asterisk follows results filed as active; [ ] = another dose, or the depositor's remark. Calls come from the whole dose curve; as a rule, active = well fitted curve in the direction sought with a large enough effect; inconclusive = small, poorly fitted or top-dose-only effect, or another doubt; inactive = no such curve, though single readings can be large; an effect the other way counts as inactive or inconclusive. Potency is the fitted concentration of half-maximal effect.

Screening Cc1ccc(OCC(=O)OC2=C(C(=O)c3ccccc3)N(C)S(=O)(=O)c3ccccc32)cc1 returned SMN2 splice up -15% and FLuc counter 3%.
Screening Cc1ccc(CNC(=O)C2CCN(c3ncnc4c3nc3n4CCCCC3)CC2)cc1 returned FLuc counter 2%.
For Cc1ccc(N=c2sc(C)c(C)n2C)cc1 the results were SMN2 splice up inconclusive, Rab9 prom act inconclusive, FLuc counter 21µM*, NPC1 prom act inconclusive, ELG1 genotox inconclusive and Luc counter -1%.
`CC(=O)OCC1C2CC[C@H]3C(OCc4ccc(F)cc4C(F)(F)F)OC[C@]4(C)[C@H]3C2=C(CN4C(=O)OC(C)(C)C)[C@H](C)C1COC(C)=O` (stereo partly specified) gave SMN2 splice up -5% and Luc counter -1%.
O=c1c2ccccc2nnn1CSc1nnc2ccccn12 was read as SMN2 splice up 13µM*, Rab9 prom act 3.2µM*, FLuc counter 15µM*, NPC1 prom act 3.5µM*, ELG1 genotox 18µM* and Luc counter -9%.
For CC(C)(C)n1ncc2c(=O)n(CC(=O)c3ccc(Cl)cc3)cnc21 the results were SMN2 splice up 18µM*, Rab9 prom act 3.2µM*, FLuc counter 7.6µM*, NPC1 prom act 2.8µM*, ELG1 genotox 18% and Luc counter -4%.
c1ccc(Nc2nc3ccccc3o2)cc1 was read as SMN2 splice up inconclusive, Rab9 prom act 2.5µM*, FLuc counter 3µM*, NPC1 prom act 2µM*, ELG1 genotox 1.8µM* and Luc counter 13µM*.
For Cc1cn(S(=O)(=O)c2ccc(F)c(Cl)c2)cn1 the results were SMN2 splice up -2% and FLuc counter -13%.
CC(C)OC(=O)c1ccc(COC(=O)c2cccc(-c3nnc(-c4ccccc4)o3)c2)cc1 was read as SMN2 splice up 5µM*, Rab9 prom act 2.5µM*, FLuc counter inconclusive, NPC1 prom act 2.2µM*, ELG1 genotox inconclusive and Luc counter -3%.
For CC(C)c1nc(N(C)S(C)(=O)=O)nc(-c2ccc(F)cc2)c1/C=C/C(O)CC(O)CC(=O)O (stereo unspecified) the results were SMN2 splice up -5% and Luc counter -2%.
For Cc1ccc(C(=O)Nc2ccc3c(c2)CCC3)cc1 the results were SMN2 splice up 1.4µM*, Rab9 prom act 0.32µM*, FLuc counter 0.38µM*, NPC1 prom act inconclusive, ELG1 genotox 0.18µM* and Luc counter -15%.
Cc1cccc(NC(=O)Cn2c(/C=C/c3ccccc3)nc3ccccc32)c1 was read as Rab9 prom act 23%, FLuc counter 3µM*, NPC1 prom act 12% and ELG1 genotox 23µM*.
Screening N#C/C(=N\Nc1ccccc1)C(=N)N1CCCCCC1 returned Rab9 prom act 1µM*, FLuc counter 3.4µM*, NPC1 prom act 1.8µM* and ELG1 genotox inconclusive.
`COCCN1Cc2c(sc(C)c2C)N(C(=O)c2ccccc2)C1` gave SMN2 splice up 15%, Rab9 prom act 15%, FLuc counter 19µM*, NPC1 prom act inconclusive, ELG1 genotox 5% and Luc counter -4%.
For COC(=O)C1=C(C(=O)OC)[C@@H]2N(Cc3ccccc3)c3ccccc3[C@@]23C[C@@H](C(=O)OC)N(S(=O)(=O)c2ccc(C#N)cc2)C3=N1 the results were SMN2 splice up 1%[9.22 µM] and Luc counter -9%[7.66 µM].
`Cc1cc(C)c(S(=O)(=O)NCC(c2ccco2)N2CCN(c3ccccc3)CC2)c(C)c1` (stereo unspecified) gave FLuc counter -2%.
For CCCC(=O)Nc1cccc(-c2nc3cc(C)c(C)cc3o2)c1C the results were SMN2 splice up inconclusive and FLuc counter 0.27µM*.
COc1cccc(/C=N/n2cnc3ccccc32)c1OC was read as SMN2 splice up inconclusive, Rab9 prom act 2.2µM*, FLuc counter 4.8µM*, NPC1 prom act 2.5µM*, ELG1 genotox 2.6µM* and Luc counter -3%.
Screening O=C(CN1CCN(Cc2ccc(F)cc2Cl)S1(=O)=O)Nc1ccc(F)cc1 returned FLuc counter 2%.
For CCc1ccc(-c2cc3c(=O)n(CC(=O)N4CCCC4)nc(C)n3n2)cc1 the results were Rab9 prom act 8%, FLuc counter inconclusive, NPC1 prom act 3% and ELG1 genotox 3%.
`O=C(Nc1ccc(Cl)cc1)c1ccc2ncsc2c1` gave Rab9 prom act 3.5µM*, FLuc counter 12µM*, NPC1 prom act 2.8µM* and ELG1 genotox inconclusive.
`CCN(CC)CCCC(C)Nc1nc(C)cc(Nc2ccc3nc(C)cc(N)c3c2)n1` (stereo unspecified) gave SMN2 splice up -8% and Luc counter 0%.
O=C(NCCS(=O)(=O)N1CCN(c2ccccc2F)CC1)c1ccccc1C(F)(F)F was read as FLuc counter -7%.
`Cc1ccc(-c2nn(-c3ccccc3)cc2/C=C/C(=O)O)o1` gave SMN2 splice up 2%, Rab9 prom act -1%, FLuc counter 24µM*, NPC1 prom act -2%, ELG1 genotox 2% and Luc counter 1%.
`O=C(O)CCC(=O)NNC(=O)CCC(=O)Nc1ccccc1` gave SMN2 splice up 10%, Rab9 prom act -2%, FLuc counter 1%, NPC1 prom act 3%, ELG1 genotox -8% and Luc counter 1%.
For Cn1nnc(NC(=O)c2cccc(OCc3ccccc3)c2)n1 the results were SMN2 splice up inconclusive, Rab9 prom act 6%, FLuc counter -14%, NPC1 prom act 11%, ELG1 genotox -3% and Luc counter -2%.
Screening Cc1nc(/N=C\c2ccc(N(C)C)cc2)sc1C returned Rab9 prom act -4%, FLuc counter 0.3µM*, NPC1 prom act -1% and ELG1 genotox 1%.
`Cc1sc(NC(=S)Nc2ccc(F)cc2)c(C(N)=O)c1C` gave Rab9 prom act -11%, FLuc counter -2%, NPC1 prom act 0%, ELG1 genotox 2% and Luc counter 3%.
